Assay results published in PubChem BioAssay (NCI).
Several values for one entry are separate records, joined by “and”; a condition that tells them apart may be missing. Equal values may be shown once. The panel holds about 83,000 compounds, 20% with a hit somewhere; the sample as a whole holds those more often.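 Negative percent growth values reflect cell death: -40 means 40% of the cells present at the start died, and -100 means all died.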 Activity calls are given as the source filed them. Rule for the calls: active = growth percent below 10; inactive = the rest.

Experiments:
Assay in all cases: NCI-60 one-dose screen, 48 h (100 = growth as untreated, 0 = no growth, -100 = all killed)
Conditions in all cases: 10 µM unless noted
[1] = tested on: NCI-H23 lung
[2] = tested on: NCI-H226 lung
[3] = tested on: HOP-62 NSCLC
[4] = tested on: NCI-H460 lung
[5] = tested on: HOP-92 NSCLC
[6] = tested on: A549/ATCC NSCLC
[7] = tested on: 786-0 renal
[8] = tested on: COLO 205 colon
[9] = tested on: DU-145 prostate
[10] = tested on: K-562 leukemia
[11] = tested on: MDA-MB-231 breast
[12] = tested on: RXF 393 renal
[13] = tested on: SF-268 CNS
[14] = tested on: SF-295 CNS
[15] = tested on: SF-539 CNS
[16] = tested on: UACC-257 melanoma
[17] = tested on: NCI-H322M lung
[18] = tested on: NCI-H522 lung
[19] = tested on: MALME-3M melanoma
[20] = tested on: M14 melanoma

Compound | growth [1] | growth [2] | growth [3] | growth [4] | growth [5] | growth [6] | growth [7] | growth [8] | growth [9] | growth [10] | growth [11] | growth [12] | growth [13] | growth [14] | growth [15] | growth [16] | growth [17] | growth [18] | growth [19] | growth [20]
COC(=O)C1=CO[C@@H](C)[C@@H]2CN3CCc4c([nH]c5cc(OC)ccc45)[C@@H]3C[C@H]12 | 95.9% (inactive) | 94.5% (inactive) | 113% (inactive) | 99.7% (inactive) | 78% (inactive) | 95.8% (inactive) | 108% (inactive) | 101% (inactive) | 104% (inactive) | 97.6% (inactive) | 97.2% (inactive) | 115% (inactive) | 98.6% (inactive) | 117% (inactive) | 104% (inactive) | 95.7% (inactive) |  |  |  | 
O=NN(c1ccccc1)c1ccccc1 | 98.3% (inactive) | 95% (inactive) |  | 102% (inactive) | 88.1% (inactive) | 96% (inactive) | 105% (inactive) | 110% (inactive) | 103% (inactive) | 113% (inactive) | 98.9% (inactive) | 98.3% (inactive) | 100% (inactive) | 102% (inactive) | 106% (inactive) | 96% (inactive) | 94.1% (inactive) | 105% (inactive) | 86.2% (inactive) | 
ClCc1ccc(Cl)c(Cl)c1 | 102% (inactive) | 93.7% (inactive) | 111% (inactive) | 103% (inactive) |  | 107% (inactive) | 95.4% (inactive) | 116% (inactive) | 106% (inactive) | 107% (inactive) | 108% (inactive) |  | 101% (inactive) | 94.4% (inactive) | 99.6% (inactive) | 98.3% (inactive) | 98.3% (inactive) | 94.2% (inactive) | 83% (inactive) | 95.3% (inactive)
C=C1C(=O)OC2CC3(C)OC3C3OC3C3=CC(OC3=O)C12 (centres undefined) | 93.8% (inactive) and 101% (inactive) |  | 96.8% (inactive) and 115% (inactive) | 114% (inactive) and 105% (inactive) | 9.95% (active) | 93.1% (inactive) and 105% (inactive) | 96% (inactive) and 108% (inactive) | -77.1% (active) | 109% (inactive) and 111% (inactive) | -0.414% (active) and 6.29% (active) | 104% (inactive) and 107% (inactive) | 8.42% (active) and 68.4% (inactive) | 99.2% (inactive) and 109% (inactive) | 103% (inactive) and 97.9% (inactive) | 101% (inactive) and 96.3% (inactive) | 53.6% (inactive) and 82.2% (inactive) | 98.7% (inactive) and 101% (inactive) | -74.9% (active) and -76.6% (active) | -53.4% (active) and -59.2% (active) | 88.3% (inactive) and 91.9% (inactive)
CC1=C2[C@H]3OC(=O)[C@@H](C)[C@@H]3CC[C@@]2(C)C=CC1=O | 54.5% (inactive) | 92% (inactive) | 111% (inactive) | 116% (inactive) |  |  | 106% (inactive) | 96.7% (inactive) | 109% (inactive) | 110% (inactive) | 112% (inactive) |  | 107% (inactive) | 106% (inactive) | 83.3% (inactive) |  | 85.8% (inactive) | 123% (inactive) | 87.3% (inactive) | 120% (inactive)
O=[N+]([O-])c1c(Cl)cc(Cl)c([N+](=O)[O-])c1Cl | 98.3% (inactive) | 117% (inactive) |  | 95.8% (inactive) | 99.6% (inactive) | 108% (inactive) | 126% (inactive) | 96% (inactive) | 81.3% (inactive) | 103% (inactive) | 110% (inactive) | 131% (inactive) | 96% (inactive) |  | 110% (inactive) | 62.9% (inactive) | 119% (inactive) | 36.6% (inactive) | 175% (inactive) | 97.2% (inactive)
ClC1OC(Cl)(Cl)C(Cl)(Cl)OC1(Cl)Cl (centres undefined) | 98.6% (inactive) | 94.7% (inactive) | 104% (inactive) | 128% (inactive) |  | 102% (inactive) | 109% (inactive) | 110% (inactive) | 114% (inactive) | 98.1% (inactive) | 105% (inactive) | 110% (inactive) | 108% (inactive) | 109% (inactive) | 91% (inactive) | 99.5% (inactive) | 100% (inactive) | 89.4% (inactive) | 97.5% (inactive) | 98.1% (inactive)
Nc1ccc(P(=O)(O)O)cc1 | 101% (inactive) and 96.7% (inactive) | 102% (inactive) and 100% (inactive) |  | 113% (inactive) and 103% (inactive) | 95.3% (inactive) and 90.3% (inactive) | 102% (inactive) and 94.4% (inactive) | 113% (inactive) and 91.2% (inactive) | 111% (inactive) and 105% (inactive) | 119% (inactive) and 107% (inactive) | 110% (inactive) and 104% (inactive) | 114% (inactive) and 103% (inactive) | 117% (inactive) and 102% (inactive) | 113% (inactive) and 107% (inactive) | 99.5% (inactive) and 93.4% (inactive) | 88.6% (inactive) and 100% (inactive) | 104% (inactive) and 99.2% (inactive) | 104% (inactive) and 99.3% (inactive) | 111% (inactive) and 88.8% (inactive) | 101% (inactive) and 95.7% (inactive) | 121% (inactive) and 100% (inactive)
CC(=O)C(N)Cc1ccccc1 (centres undefined) | 98.3% (inactive) |  | 85.1% (inactive) |  | 86.3% (inactive) | 67.9% (inactive) | 96.5% (inactive) | 97.8% (inactive) | 99.3% (inactive) | 98.8% (inactive) | 105% (inactive) | 101% (inactive) | 105% (inactive) | 102% (inactive) | 100% (inactive) | 73.3% (inactive) | 106% (inactive) | 91.7% (inactive) | 105% (inactive) | 90.1% (inactive)
Cc1ccc(C(=O)O[C@H](C(=O)O)[C@H](OC(=O)c2ccc(C)cc2)C(=O)O)cc1 | 102% (inactive) | 104% (inactive) | 110% (inactive) | 115% (inactive) |  | 103% (inactive) | 101% (inactive) | 108% (inactive) | 110% (inactive) | 89.9% (inactive) |  | 115% (inactive) | 105% (inactive) | 118% (inactive) | 102% (inactive) | 94% (inactive) | 104% (inactive) | 119% (inactive) | 107% (inactive) | 100% (inactive)
Cc1c2ccncc2c(C)c2c1[nH]c1ccccc12 | -79.5% (active) | -0.884% (active) |  | -69.2% (active) |  | -65.4% (active) | -95.9% (active) | -87.1% (active) | -97.8% (active) | 3.9% (active) | -68.9% (active) | -87.3% (active) | -77.1% (active) | -84.7% (active) | -93.6% (active) | -62.1% (active) | -83.3% (active) | -50.6% (active) | -77.8% (active) | -89.9% (active)
N#Cc1ccc(Cl)cc1 | 111% (inactive) | 109% (inactive) | 105% (inactive) | 122% (inactive) |  | 103% (inactive) | 108% (inactive) | 117% (inactive) | 117% (inactive) | 99.4% (inactive) | 108% (inactive) | 120% (inactive) | 108% (inactive) | 113% (inactive) | 108% (inactive) | 104% (inactive) | 119% (inactive) |  | 115% (inactive) | 106% (inactive)
CC1(C)N=C(N)N=C(N)N1c1ccc(CCC(=O)Nc2ccc(S(=O)(=O)F)cc2)cc1 |  | 65.3% (inactive) | 47.1% (inactive) | 14.5% (inactive) | 70.8% (inactive) | 18.9% (inactive) | 21.3% (inactive) | 28.8% (inactive) | 28.1% (inactive) | 12.9% (inactive) | 76.4% (inactive) | 47.3% (inactive) | 25.1% (inactive) | 40.3% (inactive) | 28.7% (inactive) | 41.1% (inactive) |  | 23.6% (inactive) | 47% (inactive) | 
CCCCOC(N)=O | 100% (inactive) | 103% (inactive) | 105% (inactive) | 106% (inactive) |  | 109% (inactive) | 104% (inactive) | 108% (inactive) | 109% (inactive) | 102% (inactive) | 109% (inactive) |  | 104% (inactive) | 105% (inactive) | 109% (inactive) | 110% (inactive) | 102% (inactive) | 106% (inactive) |  | 97.5% (inactive)
